Assay results from PubChem BioAssay (EPA / NIEHS).
Where “and” joins values, the source holds several entries; their conditions need not be identical. Equal values may be shown once. Results filed as inconclusive are left out. More than one record can exist for a structure, and the calls need not agree. Calls of active or inactive are those of the source. The calls were made as follows: active = hit-call score of the fitted dose curve at least 0.9, where 1 is the maximum; inconclusive = response in the unintended direction; inactive = score below 0.9.

Experiment: TOX21_p53_BLA_p5_viability: Viability Assessment in the Tox21 HCT-116 p53 Agonism Beta-lactamase Assay, Phase 5 (AID 2283600)
Source text: TOX21_p53_BLA_p5 is a cell-based, single-readout assay that uses HCT116, a human intestinal cell line, […] in a 1536-well plate.TOX21_p53_BLA_p5_viability is an assay readout measuring cellular ATP content and detected with CellTiter-Glo Luciferase-coupled ATP quantitation.TOX21_p53_BLA_p5_viability used a type of viability reporter where loss-of-signal activity can be used to understand changes in the cell viability. Furthermore, this assay endpoint can be referred to as a secondary readout, because this assay has produced multiple assay endpoints where this one serves a viability function. To generalize the intended target to other relatable targets, this assay endpoint is annotated to the cell cycle intended target family, where the subfamily is cytotoxicity.
Thawing Method: Place 14 mL of pre-warmed thaw medium into a 15 mL of conical tub. Remove the vial of cells to be thawed from liquid nitrogen and thaw rapidly by placing at 37C in a water bath with gentle agitation for 1-2 minutes. Decontaminate the vial by wiping with 70% ethanol before opening in a biological safety cabinet. Transfer the vial contents drop-wise into 14 mL of thaw medium in a sterile 15-mL conical tub. Centrifuge cells at 900 rpm for 4 minutes and resuspend in thaw medium. Transfer contents to the T75 tissue culture flask containing Thaw Medium and place flask in a humidified 37C/5% CO2 incubator. Switch to growth medium at first passage.Propagation Method: Aspirate medium, rinse once in DPBS, add 0.25% Trypsin/EDTA and swirl to coat the cell evenly. Add an equal volume of Growth Medium to inactivate Trypsin after 2-3 minutes incubation at 37C. Centrifuge cells at 900 rpm for 4 minutes and resuspend in growth medium. Cell should be passage or fed at least twice a week.Assay Protocol: Harvest cells from culture in growth medium and resuspend in assay medium. 2.2 Dispense 4000 cells/5 uL/well into 1536-well black/clear bottom plates using a Multidrop dispenser. After the cells were incubated at 37C for 5 hours, 23 nL of compounds dissolved in DMSO were transferred to the assay plate by a PinTool resulting in a 217-fold dilution. Incubate the plates for 16 hours at 37C, 5% CO2. Add 1 uL of 6X LiveBLAzer FRET B/G (CCF4-AM) Substrate Mixture to each well using a BioRAPTR dispenser and incubate the plates at room temperature for 2 hours. Measure fluorescence intensity at 460 and 530 nm emission and 405 nm excitation by an Envision detector. Data is expressed as the ratio of 460nm/530nm emissions. Add 4 uL of Cell-titer Glo to each well using BioRAPTR and incubate the plates at room temperature for […]. For cell viability readout that measures cytotoxicity, 4 ul/well of CellTiter-Glo reagent was added into the assay plates using a Flying Reagent Dispenser. After 30 min incubation at room temperature, the luminescence intensity in the plates was measured using a ViewLux plate reader.

SMILES | outcome | AC50
O=C1c2c(O)cccc2Cc2cccc(O)c21 | inactive | –
CS(=O)(=O)c1ccc([C@@H](C[C@H]2CCC(=O)C2)C(=O)Nc2cnccn2)cc1Cl | inactive | –
CC(C)(O)c1ccc(CNC(=O)c2cccnc2Oc2ccc(F)cc2)cc1 | inactive | –
C=CCc1ccc(OC)c(OC)c1 | inactive | –
CN(C)C(=O)NC1(c2ccccc2)CCN(CC[C@@]2(c3ccc(F)c(F)c3)CN(C(=O)c3ccccc3)CCO2)CC1 | inactive | –
Oc1ccc(O)cc1 | – | 17 µM (active) and 35.8 µM (active) and 37.7 µM (active)
Cc1cc(SC2=C(O)C[C@@](CCc3ccc(N)cc3)(C(C)C)OC2=O)c(C(C)(C)C)cc1CO | inactive | –
CN(C)CCCN1c2ccccc2Sc2ccc(Cl)cc21 | – | 77.8 µM (active)
CCCCC(CC)COP(=O)(OCC(CC)CCCC)OCC(CC)CCCC (stereo not given) | inactive | –
Nc1nc(Cl)nc2c1ncn2[C@H]1C[C@H](O)[C@@H](CO)O1 | inactive | –
CCCCCCCCCC[N+](C)(C)[O-] | inactive | –
COc1ccc(OC(F)(F)F)cc1CN[C@H]1CCCN[C@H]1c1ccccc1 | inactive | –
CN(C)CCCN(C)CCCN(C)C | inactive | –
NC(=Nc1ccccc1)Nc1ccccc1 | inactive | –
CCc1cc(C2=C(C(=O)O)N(c3ccccc3C(F)(F)F)S(=O)(=O)c3ccccc32)cc2c1OCO2 | inactive | –
CCCC[C@H]1CN(CC2CCOCC2)C(=O)OC12CCN(C1(C)CCN(C(=O)c3c(C)ncnc3C)CC1)CC2 | inactive | –
CC(C)(C)c1ccccc1 | inactive | –
CC1(C)C(=O)NC(=O)N1CO | inactive | –
OCC(CO)n1cnc(-c2ccc(F)cc2)c1-c1ccnc(Oc2ccccc2)n1 | inactive | –

SMILES | outcome | AC50
Oc1ccccc1O | inactive | –
Cc1c(C)c2c(c(C)c1O)CCC(C)(COc1ccc(CC3SC(=O)NC3=O)cc1)O2 (stereo not given) | inactive | 87 µM (active)
O=C1OC(c2ccc(O)cc2)(c2ccc(O)cc2)c2ccccc21 | inactive | –
O=C(O)c1[nH]n(-c2ccc(S(=O)(=O)O)cc2)c(=O)c1N=Nc1ccc(S(=O)(=O)O)cc1 | inactive | –
COC(=O)CCCC(=O)OC | inactive | –
CO[C@@H]1COCC[C@@H]1N[C@@H]1CC[C@@](C(=O)N2CCc3ncc(C(F)(F)F)cc3C2)(C(C)C)C1 | inactive | –
CN(C)C(=O)NC1(c2ccccc2)CCN(CCC[C@]2(c3ccc(Cl)c(Cl)c3)CCCN(C(=O)c3ccccc3)C2)CC1 | inactive | –
c1ccc2occc2c1 | inactive | –
CCC(C)N(C)C(=O)c1cc2ccccc2c(-c2ccccc2Cl)n1 (stereo not given) | inactive | –
CCc1nc(N)nc(N)c1-c1ccc(Cl)cc1 | inactive | 15.3 µM (active)
CCCCCCCC(=O)OC | inactive | –
NCCOCCOCCN | inactive | –
Cc1ccc(C(C)(C)C)c(O)c1 | inactive | –
CCCCCCCCCCCCCCOS(=O)(=O)O | – | 68.3 µM (active)
COC(=O)CCC(=O)OC | inactive | –
Cc1cc(Cc2ccc(N)c(C)c2)ccc1N | inactive | –
CCCCC(CC)COC(=O)CCCCCCCC(=O)OCC(CC)CCCC (stereo not given) | inactive | –
CCCCCCC(CCCCCCCCCCC(=O)OCC(COC(C)=O)OC(C)=O)OC(C)=O (stereo not given) | inactive | –
CCCCC(CC)CO (stereo not given) | inactive | –
